Source: PubChem BioAssay
HT1080 IDH1KD tx – kills HT-1080 cells with IDH1 knockdown | 360,000 tested, 2% active | Potency, µM (series often up to 46.1 µM), hits mostly cytotoxic | HT-1080 IDH1 knockdown viability, ATP luminescence, 48 h | AID 686971
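Luminescent ATP read-out (CellTiter-Glo, 10 min at room temperature) after 48 h compound exposure at 37 °C gave viability of IDH1-knockdown HT-1080 cells. Activity was normalised to DMSO and cell-free wells, then fitted as concentration-response curves.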
ELG1 repair inh – blocks ELG1-dependent DNA repair in HEK293T cells; 330,000 tested, 2.3% active; Potency, µM (doses to about 46.1 µM), most hits filed as inhibitors; AID 504467; HEK293T ELG1-luciferase reporter, luminescence, 16 h; DNA damage induced by 5-fluorouridine; further: nearly all actives have a fitted effect of over 55% in size
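Luminescence from the luciferase reporter, measured 30 min after ONE-Glo reagent at room temperature, was the read-out. Beforehand, 2,000 cells per well were exposed for 16 hr at 37 °C to 5-fluorouridine together with compound or vehicle.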
HT1080NT lethal – kills 2HG-producing HT-1080-NT fibrosarcoma cells. HT-1080-NT fibrosarcoma viability, CellTiter-Glo ATP luminescence, 48 h. Potency, µM (highest dose often 46.1 µM), most hits filed as cytotoxic. 360,000 tested, 1.6% active. AID 686970;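 further: NT is the 2HG producing partner of a matched IDH1 knockdown line; nearly all actives have a fitted effect of over 55% in size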
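HT-1080-NT; 750 cells/well; 5% FBS RPMI; 48 h compound, 37 degrees C; CellTiter-Glo luminescence; curve fitting and curve-class assignment.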
IL-1B inflam inh – inhibitors of inflammasome signaling (IL-1 beta secretion); THP-1 LPS/ATP IL-1B secretion, AlphaLISA, 16 h; hits give low values; AID 743279; activity change, % at 57.5 µM; 360,000 tested, 4.7% active; in the data active means activity change below about -50%; inconclusive means mostly about -30% to -49%
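THP-1 cells pretreated 1 hr with compounds (up to 57.5 uM final), then stimulated with LPS (250 ng/mL final) plus ATP (1.25 mM final); secreted IL-1B measured by AlphaLISA after 16 hr, decreased signal indicating inhibition.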
DT40 TDP1 CPT – DT40-hTDP1 cell growth loss with CPT; chicken DT40 Tdp1-/-;hTDP1 cells + 20 nM CPT, ATP luminescence, 48 h; Potency, µM (highest dose often 46.2 µM), actives largely listed as inhibitors; 420,000 tested, 12% active; AID 686979; further: nearly all actives have a fitted effect of over 55% in size
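Cell growth measured by CellTiter-Glo luminescence after a minimum 48 h, 37 C compound exposure with 20 nM CPT in Tdp1-knockout DT40 cells stably expressing hTDP1, seeded 400/well; qHTS titration format.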
TDP1 cell noCPT – qHTS for Inhibitors of human tyrosyl-DNA phosphodiesterase 1 (TDP1): qHTS in cells in absence of CPT; 420,000 tested, 15% active; AID 686978, 2013; Potency, µM (top dose mostly 46.2 µM), usual class: inhibitors; DT40 Tdp1-/- hTDP1 cells, no CPT, ATP luminescence, 48 h; further: nearly all actives have a fitted effect of over 55% in size
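Camptothecin absent (DMSO only). Human TDP1-complemented DT40 knockout cells, 400 cells/well, 37 °C for minimum 48 hr; ATP measured via CellTiter-Glo, 30 min dark incubation, luminescence.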
A number is an active result; n = inactive; u = inconclusive; x = not tested or not shown; [ ] = dose if it differs, or a comment. Most compounds without a hit are left out; they make up all but 19% or so of the library. Unless noted, the call rests on the fitted dose curve; in most records, active means well fitted curve in the direction sought with a large enough effect; inconclusive means small, poorly fitted or top-dose-only effect, or another doubt; inactive means no such curve, though single readings can be large; an effect the other way counts as inactive or inconclusive.

SMILES | HT1080 IDH1KD tx | ELG1 repair inh | HT1080NT lethal | IL-1B inflam inh | DT40 TDP1 CPT | TDP1 cell noCPT
COC(=O)c1[nH]c2c(c1C)C(=O)CC(c1cccc(OC)c1)C2 (centres undefined) | 0.92µM | n | 0.73µM | n | 1.5µM | 1.3µM
CCOC(=O)C(C)Sc1ncc(-c2ccc(Cl)cc2)cn1 (centres undefined) | n | n | n | n | 4.6µM | n
CSc1ccc(/C=C2\C=Cc3ccc([N+](=O)[O-])cc32)cc1 | x | x | x | x | u | 11.2µM
CCC1CCCCN1C(=O)c1cc(COc2ccc3ncccc3c2)on1 (centres undefined) | u | u | n | n | 1.8µM | 1µM
COC(=O)c1ccc(CN(c2ccc(OC)cc2)S(=O)(=O)c2ccccc2)cc1 | n | x | n | n | u | 13µM
Cc1ccc(CS(=O)Cc2ccc(C(=O)NC3CCCC(C)C3C)o2)cc1 (centres undefined) | n | n | n | n | 20.6µM | u
COC(=O)c1cccc(C#CC(NP(=O)(c2ccccc2)c2ccccc2)c2ccccc2)c1 (centres undefined) | n | u | n | -64.2 | 25.9µM | u
N#Cc1ccccc1NC(=O)C1CCCO1 (centres undefined) | n | x | n | n | n | n
COC(=O)C1=C(C)N(Cc2ccc(C)cc2)C(=O)/C1=C\c1cc(OC)c(OC)c(OC)c1 | 16.4µM | u | u | -79.1 | u | 20.6µM
CN1C(=O)C(C)(C)c2cc(S(=O)(=O)NCc3ccc(C(=O)Nc4ccc(Cl)cc4)cc3)ccc21 | x | x | x | x | 18µM | 13µM
COc1ccccc1CNc1ncnc2c1c(-c1ccccc1)cn2-c1cccc(C)c1 | x | x | x | x | u | n
O=C(COC(=O)Cc1ccccc1F)Nc1ccc(SC(F)F)cc1 | n | n | n | n | n | n
CCc1nc2ccc(C(=O)NCCOc3ccc(OC)cc3)cn2c1N(C)CCCc1ccccc1 | n | x | u | n | u | u
CCOc1cc(/C=C2/N=C(C)C(C(=O)OC)=C2O)ccc1O | n | n | n | n | n | n
CC(C)c1ccc(Nc2c([N+](=O)[O-])c(=O)n(C)c3ccccc23)cc1 | n | n | n | -66 | n | u
COc1cccc(NC(=O)Cn2nc(Cc3cccnc3)c3ccccc3c2=O)c1 | n | n | n | u | n | u
Cc1ccc2c(=O)cc(C(=O)Nc3ccc(S(=O)(=O)N4CCC(C)CC4)cc3)oc2c1C | x | x | x | x | n | n
COc1ccc(CCNc2ncnc3nc[nH]c23)cc1 | x | x | x | x | 2.8µM | 6.3µM
COCCOC1CCN(C(=O)c2cc(COc3ccc(-n4cncn4)cc3)on2)CC1 | n | n | n | n | n | n
O=C(NCCc1ccccc1)c1nccc2ccccc12 | n | u | n | n | n | n
CN(C)CCCNC(=O)/C(=C/c1ccc(-c2ccc([N+](=O)[O-])cc2)o1)NC(=O)c1ccccc1 | n | u | n | n | u | n
O=C1C(=O)N(Cc2cccc([N+](=O)[O-])c2)c2ccccc21 | u | n | n | n | 0.65µM | 0.92µM
CC(=O)c1cc(-c2ccc(F)cc2)n(CCC(=O)Nc2cccnc2)c1C | n | n | n | n | n | n
COc1ccc(C(=O)N2CCCCC2c2cc(C(=O)Nc3ccc(OC)cc3C)no2)cc1 (centres undefined) | n | x | n | n | u | u
Cc1ccc(C(=O)Nc2nnc(SCC(=O)N3CCCc4ccccc43)s2)cc1 | n | u | n | n | n | u
SMILES | HT1080 IDH1KD tx | ELG1 repair inh | HT1080NT lethal | IL-1B inflam inh | DT40 TDP1 CPT | TDP1 cell noCPT
COCCCNC(=O)c1ccc(CSc2nc3cccnc3n2Cc2ccc(OC)cc2)cc1 | x | x | x | x | 23µM | 16µM
Cc1cc(N2CCN(c3ccccc3)CC2)nc(-c2ccccc2O)n1 | n | u | n | n | u | u
Cc1cc(NC(=O)c2ccco2)cc(-c2nc3cc(Cl)ccc3o2)c1O | x | x | x | x | 18µM | 12µM
O=C(Nc1ccc(CN2CCOCC2)cc1)c1ccc(-c2ccc(Br)cc2)o1 | u | 18.4µM | 14.1µM | -79.2 | 16.4µM | 18.4µM
COc1ccc(CCNC(=O)c2ccccc2OCc2c(C)noc2C)cc1 | n | n | n | n | u | u
COc1cc(OC)c2c(-c3ccccc3)cc(=O)oc2c1C(CCN1CCOCC1)c1ccc2c(c1)OCO2 (centres undefined) | u | n | 23µM | n | 15µM | u
Cc1nn(-c2cccc(Cl)c2)c(Cl)c1/C=N/NC(=O)c1cccs1 | u | n | n | n | 16µM | 13µM
CCC(=O)n1nc(-c2cccnc2)nc1NCc1ccccc1 | 4.61µM | n | n | n | n | n
COc1cccc(C2C(C(=O)Nc3ccccc3OC)=C(C)Nc3nc4ccccc4n32)c1 (centres undefined) | x | x | x | x | u | 14.6µM
O=c1cnc2cnc(N3CCNCC3)nc2n1Cc1ccc(F)cc1 | x | x | x | x | n | n
COc1ccc(-c2csc(NC(=O)c3ccccc3F)n2)cc1 | n | u | n | n | n | u
COc1cccc(-c2cc(C(=O)Nn3cnnc3)c3ccccc3n2)c1 | n[9.24 µM] | n | u | n | n | n
COc1ccc(NC(=O)c2cc(-c3sc(NC(=O)c4ccccc4)nc3C)n(Cc3ccccc3)n2)cc1 | n | x | n | n | n | u
Cc1nnc2n1N=CC=C(C(C)(C)C)S2 | n | n | n | n | n | n
COc1cc(C(CC(=O)N2CCN(c3ccccc3)CC2)c2c(OC)cc(OC)c3ccc(=O)oc23)cc(OC)c1OC (centres undefined) | n | n | n | n | u | u
CCCCCn1cnc2sc(-c3ccccc3)cc2c1=O | n | u | n | n | n | n
CCC(C)NC(=O)c1ccc2nc(-c3cccs3)c(-c3cccs3)nc2c1 (centres undefined) | x | x | x | x | 10µM | 13µM
COCCNC(=O)COc1ccc(Br)cc1Cl | n | u | n | n | n | n
COC(=O)c1cc(CNC(=O)c2ccccn2)cc(NC(=O)c2ccccc2OC)c1 | x | x | x | x | n[9.04 µM] | u
Cc1c(C)n(C)c2ccc(C(=O)Nc3cccc4ccccc34)cc12 | n | n | n | n | 25.9µM | u
